Measured values published in ChEMBL document CHEMBL4513216, “Probing the Open Global Health Chemical Diversity Library for Multistage-Active Starting Points for Next-Generation Antimalarials” (ACS Infect Dis, 2020).
In all, about 69,000 compounds went through this assay and about 8,600 (12%) showed an effect of 50% or more. Shown is part of a subset that was picked to be rich in strong results.

Each molecule was assayed on Plasmodium berghei (assay: Screen against P. berghei liver stage (PbLuc), transformed with Luciferase, at 10uM). Settings: tested at 10 uM.
Format: functional, HepG2

| Compound | INHIBITION |
| --- | --- |
| CN(Cc1cnn(C)c1)c1nccc(-c2cc(C(=O)O)ccn2)n1 | 33% |
| Cc1noc(C)c1CCC(=O)N1CCCN(CC(N)=O)CC1 | 37.95% |
| c1ccc(Cc2nc(CNCCn3cccn3)cs2)cc1 | 21.5% |
| CCCc1ccc2oc(C(=O)N3CCC(O)CC3)c(C)c2c1 | 2.7% |
| Cc1nn(C)c(C)c1C1CCCN1c1ncnc2sccc12 (stereo unspecified) | 70.5% |
| Cc1ccc(NCCNC(=O)C2Cc3cc(C)c(C)cc3O2)nn1 (stereo unspecified) | 55% |
| CC(C)NC(=O)N1CCC2(CC1)CC[C@@]1(C(=O)N(C)C)CN(C)C[C@@H]21 | 67.5% |
| COCC1CN(C(=O)Nc2cc(Cl)ccc2F)CCO1 (stereo unspecified) | 8.13% |
| CCN(C(=O)NCc1ccccc1OC(F)F)C(C)c1cccnc1 (stereo unspecified) | 50.1% |
| Cc1nn(C)c(N2CCOCC2)c1CNC1CCN(C2CC2)CC1 | -21.7% |
| CC(C)CN1C(=O)CO[C@@H]2CN(C(=O)C3CCOCC3)C[C@H]21 | 11.3% |
| Cc1cnn(CCNCc2ccc(OCc3ccccn3)cc2)c1 | 34.6% |
| Cc1cc(F)c(S(=O)(=O)Nc2ccn(CCCC#N)n2)cc1F | 30.5% |
| Cc1ncncc1C(=O)NCCn1nc2ccccn2c1=O | 12.915% |
| C[C@@H]1CN(c2ccc(Cl)cn2)C[C@]1(C)O | 4.161% |
| COCC(=O)N1CCC2(CCC2N(C)Cc2ccco2)CC1 (stereo unspecified) | -28.2% |
| CCN(CC)S(=O)(=O)N1CCCC1c1cccc(Nc2ncc(C)s2)n1 (stereo unspecified) | 76.1% |
| CC(NCCN1CCN(C(=O)C2CCCC2)CC1)c1cnn(C)c1 (stereo unspecified) | 17.1% |
| CCC(C(=O)NCCc1ccn(-c2ccccc2)n1)N1CCCC1=O (stereo unspecified) | -21% |
| Cc1nc(C2CCCNC2)cc(N2CCc3nc(N)sc3C2)n1 (stereo unspecified) | 53.6% |
| NC(CC1CCCC1)c1ccc(Oc2ccccc2)cc1 (stereo unspecified) | 80.1% |
| CCc1nnc2n1CCN(C(=O)c1cn(-c3ccccc3)nn1)C2 | -1.15% |
| Cc1cnc(NC(=O)CSC2CCc3ccccc3NC2=O)s1 (stereo unspecified) | 54.6% |

| Compound | INHIBITION |
| --- | --- |
| CCn1ncc2c(C(F)F)cc(-c3ccn(C)n3)nc21 | 8.05% |
| CC(C)=CCN1CCc2onc(-c3ccc(F)c(F)c3)c2C1 | 5.78% |
| CC(=O)N1CCSCC1c1ccc(C)o1 (stereo unspecified) | -13.8% |
| COc1ncccc1CNC(=O)N1CCCC1c1ccsc1 (stereo unspecified) | -24.2% |
| CN(CCNC(=O)NCc1ccsc1)C1CCCC1 | -43.5% |
| CCC(CNC(=O)Nc1cnn(CC)c1)N1CCCC1 (stereo unspecified) | 39.5% |
| CCC(C)n1c(SCC(=O)N2CCOCC2)nc2cc(C)[nH]c2c1=O (stereo unspecified) | 57.3% |
| Cc1cnn(CC2CCCN2c2ncnc3sccc23)c1 (stereo unspecified) | 56.1% |
| CN(C)C(=O)N1CCC2(CC1)CN(CC1CC1)CC21CCNC1=O (stereo unspecified) | -63.9% |
| CCOc1ccccc1CNC(=O)N(CC)C(C)c1cccnc1 (stereo unspecified) | -1.25% |
| CCN1CCCC(O)(CN(C)Cc2c(C)nn(C)c2C)C1 (stereo unspecified) | 42.4% |
| Cn1cnc(S(=O)(=O)N2CCCCc3ccccc32)c1 | -0.613% |
| Fc1cnc(N2CCOC3(CCN(Cc4cccs4)CC3)C2)nc1 | 48.4% |
| Cc1ncsc1C(=O)N(C)Cc1ccsc1 | -23.955% |
| CCOC(=O)[C@]12CCCN(Cc3nccs3)C[C@H]1CN(CCN(C)C)C2 | 15.1% |
| NC(=O)NC(=O)CNc1cccc(C(=O)c2ccccc2)c1 | 0.0459% |
| COc1cc(N2CCCC(CO)(Cc3ccccc3F)C2)ncn1 (stereo unspecified) | 84.9% |
| CC(Cn1cccn1)n1cnc2cccc(F)c2c1=O (stereo unspecified) | 30% |
| COc1cc(CNCC(O)c2ccc(F)cc2F)cc2c1OCO2 (stereo unspecified) | 0.914% |
| Cc1ccccc1S(=O)(=O)N1CCC(c2[nH]ncc2C)C1 (stereo unspecified) | 11.1% |
| CC(NC(=O)C1=NN(C)C(=O)CC1)c1ccc(Cl)cc1 (stereo unspecified) | 20.9% |
| O=C(c1ccc(S(=O)(=O)NCCc2ccncc2)cc1)N1CCCC1 | 57.6% |
| CCN1CCN(S(=O)(=O)c2cc(C)c(Cl)cc2C)CC1 | 49.7% |

| Compound | INHIBITION |
| --- | --- |
| Clc1cnccc1N1CCC(OC2CCOCC2)CC1 | 48.5% |
| O=C(c1ccc2nncn2c1)N1CCCC1c1noc(C2CC2)n1 (stereo unspecified) | 15.1% |
| COCCC1(C(=O)O)CCCN(Cc2cc3c(cc2C)OCO3)C1 (stereo unspecified) | 57.2% |
| Cc1noc(C)c1CCC(=O)N1CCN(Cc2cscn2)CC1 | 1.7% |
| CCc1nc(C2CCCN2CC(=O)Nc2nnc(C)s2)no1 (stereo unspecified) | -11.9% |
| CCn1ncnc1CN1CCOC(Cc2cccc3ccccc23)C1 (stereo unspecified) | 44.3% |
| O=C(NCC(O)c1ccoc1)Nc1cccs1 (stereo unspecified) | 19.8% |
| Cc1nn(C)cc1CN1CCCC1c1cccc(Nc2nccs2)n1 (stereo unspecified) | 23.25% |
| CC(C)c1nnc2n1CCN(C(=O)c1cc3cc(F)ccc3[nH]1)C2 | 45.7% |
| CNC(=O)c1cc(NC(=O)NC2CC2)ccc1F | -0.514% |
| COCc1noc(Cc2cc(Cl)c3c(c2)OCCCO3)n1 | -69.2% |
| CC(O)CN1CCc2onc(-c3ccccc3F)c2C1 (stereo unspecified) | -10.9% |
| CCCN1C(=O)c2ccccc2C1OC (stereo unspecified) | 28.7% |
| O=C(CSc1nnc(N2CCOCC2)s1)NC(=O)Nc1ccccc1 | -1% |
| NC(CC1CCCC1)c1ccccc1 (stereo unspecified) | 62.2% |
| c1cnn(CC2CCCN2c2ncnc3c2CCC3)c1 (stereo unspecified) | 59.7% |
| CCN(CC)c1nc2sc(C(=O)N3CCNC(=O)C3)cc2s1 | -81.7% |
| CC(C)n1nc(CN2CCCC2=O)c2c1CN(C(=O)c1ccc[nH]1)C2 | 7.67% |
| CN1CCCC1c1ccnc(-c2ccccn2)n1 (stereo unspecified) | -5.8% |
| COc1cc(F)ccc1CC(=O)N1CC[C@H]2C(=O)NCCO[C@H]2C1 | 52.1% |
| O=C(C1CC1)N(CCc1ccccc1)C1CCOC1 (stereo unspecified) | -28.6% |
| Cc1nn(C)cc1-c1ccnc(N(C)Cc2ccon2)n1 | 49.6% |
| CCCS(=O)(=O)N1CCCC(c2nc(-c3ccccc3)c[nH]2)C1 (stereo unspecified) | 44.4% |

| Compound | INHIBITION |
| --- | --- |
| NC(=O)C(NC1CCN(CC2CCCCC2)CC1)c1ccccc1 (stereo unspecified) | -139% |
| N#Cc1ccc(CN2CCC(CN3CCOCC3)C2)cc1 (stereo unspecified) | -11.9% |
| CC(Cn1cccn1)NC(=O)NCCc1ccsc1 (stereo unspecified) | 21.5% |
| CC(C)OCCSc1nnnn1C1CCOCC1 | 26.9% |
| COc1c(CNCc2cccc(CN(C)C)c2)c(C)nn1C | 35.3% |
| CC(=O)N1CCCC(c2nc(-c3ccccc3)c[nH]2)C1 (stereo unspecified) | 16.6% |
| O=C(CC1CC2(CCN(CC3CC3)CC2)Oc2ccccc21)NC1CC1 (stereo unspecified) | 7.5% |
| Clc1ccc(CN(CCN2CCOCC2)Cc2cccnc2)c(Cl)c1 | -49.4% |
| Cn1ccnc1CN1CCN(CCOc2ccccc2C#N)CC1 | 44.8% |
| CC(C)CN1C(=O)CO[C@@H]2CN(C(=O)NC(C)C)C[C@H]21 | 70.4% |
| Cc1nc(CN2C[C@@H]3CN(C(=O)c4ccco4)C[C@@H]3C2=O)cs1 | 40.4% |
| Cc1ccc2c(c1)CCC2NC(=O)N1CCC(C(N)=O)CC1 (stereo unspecified) | 10.1% |
| CCn1cncc1C1CC(=O)Nc2c1c(C)nn2-c1ccc(C)cc1 (stereo unspecified) | 42% |
| CN(Cc1cccnc1)[C@@H]1CN(Cc2ccccn2)[C@@H]2CCCO[C@H]12 | 30.3% |
| CCN(CC)S(=O)(=O)N1CCCC(c2ccc(C(=O)O)cc2)C1 (stereo unspecified) | 36.8% |
| COc1cccc(C(O)C(=O)N(C)CCc2ccccn2)c1 (stereo unspecified) | 47.7% |
| CC(=O)NCCCC(=O)NC(C)c1nnc2n1CCC2 (stereo unspecified) | 1.75% |
| CN(Cc1coc(-c2ccccc2)n1)C1CCCN(c2cccnn2)C1 (stereo unspecified) | 24% |
| NC(=O)C(c1ccc(F)cc1)N1CCN(CCO)CC1 (stereo unspecified) | 56.9% |
| C=c1cc(C)oc1=C1NC(c2c(C)ncc3c2CCNC3)=NO1 | 49% |
| Cc1nc(NCC23CCCN2CCC3)cc(C2CCCNC2)n1 (stereo unspecified) | -71.1% |
| O=C(c1ccco1)N1CCC(n2cc(-c3ccsc3)nn2)CC1 | 31.2% |
| Cc1ccc(F)cc1C(=O)N1CCN(S(C)(=O)=O)[C@@H](C)C1 | -2.23% |

| Compound | INHIBITION |
| --- | --- |
| Cc1c2ncn(CC(=O)NC(C)C)c(=O)c2nn1C | 48.5% |
| Cc1cc(=O)[nH]c(=O)n1-c1cccc(Cl)c1Cl | 17.1% |
| Cc1ccc(-c2nnc(CN3CCCCC3Cn3cncn3)o2)cc1 (stereo unspecified) | -29.8% |
| CC(C)CN1C(=O)CO[C@@H]2CN(C(=O)[C@H]3CCCO3)C[C@H]21 | 36.4% |
| NC(=O)COc1ccc(CNCc2c(F)cccc2F)cc1 | 31.1% |
| CCN1C[C@H]2C3(CCN(C(=O)NC(C)C)CC3)CC[C@@]2(C(=O)N(C)C)C1 | 28.5% |
| COC(=O)c1ccc(CCn2cnc(C#N)n2)cc1 | 13.8% |
| CCN1CCN(S(=O)(=O)c2cc(Cl)c(Cl)cc2C)CC1 | 61.8% |
| O=C(NCc1ccco1)N1CCOC(c2ccccc2Cl)C1 (stereo unspecified) | 8.12% |
| Cc1nn(-c2ccccc2)c2c1C(c1ccc(C(=O)O)cc1)CC(=O)N2 (stereo unspecified) | 32.7% |
| CS(=O)(=O)N1CCCC(c2nc(-c3ccccc3)c[nH]2)C1 (stereo unspecified) | 50.4% |
| CC(=O)N1CCCC1c1nccnc1Nc1cccc(C)n1 (stereo unspecified) | 39.2% |
| CCN1CCN(S(=O)(=O)c2cc(C)c(Cl)cc2Cl)CC1 | 43.5% |
| O=C1CCC(C(=O)N2CCOC(Cc3cccc4ccccc34)C2)=NN1 (stereo unspecified) | 53.7% |
| O=C(CSCC1CC1)N1CCC2(CCCN(C3CCOCC3)C2=O)C1 (stereo unspecified) | 1.48% |
| CCN(C)S(=O)(=O)N1CCCC(c2cccc(C(=O)O)c2)C1 (stereo unspecified) | -5.38% |
| O=C(c1cnn2c1OCCC2)N1CCC2(CC1)OCCO2 | -14.2% |
| Cc1occc1CNC(=O)Nc1ccc2nc(N3CCOCC3)oc2c1 | 25.8% |
| Fc1cc(CN2CCCC2Cn2cncn2)c2ncccc2c1 (stereo unspecified) | 11.8% |
